Assay results from PubChem BioAssay.
Calls of active or inactive are those of the source. Unless noted, the rule behind the calls is not given here.

Legend:
[1] = HepG2 liver cancer cell viability effects, profiling panel, resazurin fluorescence, 24 h, PK04 Diversity Set (AID 1172); conditions: higher = more signal
[2] = basal S. cerevisiae growth modulation, no modifier, primary screen, OD600, strain BY4716, 24 h, basal condition (AID 1173); conditions: OD600, 24 h, higher = more signal, called active from +8 up or from −8 down
[3] = MM1S myeloma cell viability, profiling panel, resazurin fluorescence, basal, 24 h, PK04 Diversity Set (AID 1174); conditions: higher = more signal, called active from +8 up or from −8 down;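 note: MM1S multiple myeloma cell line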
[4] = molecular target: Dihydroorotate dehydrogenase (quinone), mitochondrial (Plasmodium falciparum (isolate 3D7)) (UniProt Q08210); experiment: PfDHODH enzyme inhibitors, primary screen, biochemical, C-terminal His tag, absorbance 600 nm (AID 1175); conditions: DCIP absorbance 600 nm, higher = more signal, called active from +8 up or from −8 down;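 note: recombinant parasite enzyme with a five histidine tag at its C terminus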
Chain of Dihydroorotate dehydrogenase (quinone), mitochondrial (Plasmodium falciparum (isolate 3D7)) (Q08210 whole entry, looked up): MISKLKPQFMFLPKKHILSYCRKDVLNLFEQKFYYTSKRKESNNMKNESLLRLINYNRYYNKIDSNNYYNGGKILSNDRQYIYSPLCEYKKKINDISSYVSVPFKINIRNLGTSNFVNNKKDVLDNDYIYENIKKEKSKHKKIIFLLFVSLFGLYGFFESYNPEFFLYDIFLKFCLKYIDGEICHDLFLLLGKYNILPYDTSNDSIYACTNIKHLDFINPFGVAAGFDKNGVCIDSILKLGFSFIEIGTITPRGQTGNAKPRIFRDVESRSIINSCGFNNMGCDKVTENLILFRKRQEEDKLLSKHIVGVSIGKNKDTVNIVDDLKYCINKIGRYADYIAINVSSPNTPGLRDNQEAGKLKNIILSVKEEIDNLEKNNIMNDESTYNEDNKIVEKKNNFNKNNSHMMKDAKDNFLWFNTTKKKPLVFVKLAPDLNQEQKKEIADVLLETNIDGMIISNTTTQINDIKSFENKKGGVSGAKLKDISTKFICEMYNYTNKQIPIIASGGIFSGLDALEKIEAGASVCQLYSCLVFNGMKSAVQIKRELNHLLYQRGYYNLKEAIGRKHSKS

[5] = P. aeruginosa biofilm formation inhibitors, primary screen, strain PAO1, LB-PBS medium, absorbance 600 nm (AID 1176); conditions: P. aeruginosa PAO1 growth/biofilm, A600, 12 h; higher = more signal
[6] = S. cerevisiae RM11-1a growth modifiers, primary screen, strain RM11-1a, OD600, basal, 24 h (AID 1177); conditions: OD600, 24 h, higher = more signal, called active from +8 up or from −8 down;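 note: cultures grown under basal conditions with no added stressor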
[7] = E. coli acrAB mutant growth effects, primary screen, E. coli filamentation inducers, strain DRC39, OD650, 24 h (AID 1178); conditions: higher = more signal, called active from +8 up or from −8 down;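 note: growth measured as culture turbidity by optical density at 650 nm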
[8] = E. coli acrAB mutant growth effects, primary screen, E. coli filamentation inducers, strain DRC39, OD650, 48 h (AID 1179);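 note: screen aims at cell division blockers that make cells filament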; conditions: E. coli DRC39 delta-acrAB growth, higher = more signal, called active from +8 up or from −8 down
[9] = RPMI8226 myeloma cell viability, profiling panel, resazurin fluorescence, basal, 24 h, PK04 Diversity Set (AID 1180); conditions: higher = more signal;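 note: RPMI8826 multiple myeloma cell line at 5000 cells per well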
[10] = molecular target: E3 ubiquitin-protein ligase XIAP (Homo sapiens) (UniProt P98170); experiment: XIAP binders, primary screen, biophysical, small-molecule microarray, fluorescence 635 nm (AID 1181); conditions: small-molecule microarray binding, higher = more signal;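 note: score merges 667 nm emission and signal to noise over triplicate slides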
Chain of E3 ubiquitin-protein ligase XIAP (Homo sapiens) (P98170 whole entry, looked up): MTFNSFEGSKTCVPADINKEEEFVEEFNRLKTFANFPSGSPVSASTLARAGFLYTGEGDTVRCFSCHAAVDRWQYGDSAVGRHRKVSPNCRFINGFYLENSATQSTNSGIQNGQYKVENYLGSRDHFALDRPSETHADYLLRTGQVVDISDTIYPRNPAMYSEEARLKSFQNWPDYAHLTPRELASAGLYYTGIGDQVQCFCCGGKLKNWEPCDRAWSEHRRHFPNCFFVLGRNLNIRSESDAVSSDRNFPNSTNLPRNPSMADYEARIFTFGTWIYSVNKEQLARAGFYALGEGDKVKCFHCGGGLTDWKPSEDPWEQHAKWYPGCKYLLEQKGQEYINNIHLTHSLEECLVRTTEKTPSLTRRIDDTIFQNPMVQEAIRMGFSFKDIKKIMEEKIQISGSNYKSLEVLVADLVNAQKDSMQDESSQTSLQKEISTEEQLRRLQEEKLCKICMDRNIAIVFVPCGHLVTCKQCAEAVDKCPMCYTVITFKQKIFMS

[11] = test system: XIP peptide (Xip251-270) binding; experiment: small-molecule binders of XIP peptide, primary screen, biochemical, small-molecule microarray, fluorescence 635/667 nm, 0.1 µg/mL protein (AID 1182); conditions: fluorescent protein binding, 635 nm, higher = more signal, called active from +8 up or from −8 down
XIP peptide (Xip251-270) = experiment: small-molecule binders of XIP peptide, primary screen, biochemical, small-molecule microarray, fluorescence 635/667 nm, 0.5 µg/mL protein (AID 1183); conditions: small-molecule microarray binding, fluorescence 635 nm; higher = more signal
[12] = Plasmodium falciparum growth inhibition, primary screen, strain 3D7, DAPI fluorescence, 100 nL (AID 1184);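 note: parasites grown inside human red blood cells in medium with human serum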; conditions: P. falciparum 3D7 growth, 3 d, higher = more signal
[13] = molecular target: Homeobox protein Hox-A13 (Mus musculus) (UniProt Q62424); experiment: inhibitors of HoxA13-DNA binding, primary screen, biochemical, fluorescence polarization, labeled oligonucleotide (AID 1185); conditions: 15 min, higher = more signal, called active from +8 up or from −8 down
Chain of Homeobox protein Hox-A13 (Mus musculus) (Q62424 whole entry, looked up): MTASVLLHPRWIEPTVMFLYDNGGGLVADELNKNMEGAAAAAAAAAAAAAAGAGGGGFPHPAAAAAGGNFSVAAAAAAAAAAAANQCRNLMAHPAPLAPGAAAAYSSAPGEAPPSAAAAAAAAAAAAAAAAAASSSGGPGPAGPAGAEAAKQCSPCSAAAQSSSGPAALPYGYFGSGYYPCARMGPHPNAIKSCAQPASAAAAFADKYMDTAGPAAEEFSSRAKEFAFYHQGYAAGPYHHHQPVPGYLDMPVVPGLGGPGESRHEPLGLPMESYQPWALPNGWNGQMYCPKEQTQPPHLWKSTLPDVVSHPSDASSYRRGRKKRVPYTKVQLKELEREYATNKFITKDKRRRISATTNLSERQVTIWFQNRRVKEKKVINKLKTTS

Row | SMILES | z-score [1] | z-score [2] | z-score [3] | composite z-score [4] | z-score [5] | z-score [6] | z-score [7] | z-score [8] | z-score [9] | composite z-score [10] | composite z-score [11] | composite z-score (XIP peptide (Xip251-270)) | z-score [12] | z-score [13]
1 | COc1ccc(COC(=O)NN=C2C[C@@H](O)[C@@H](O)[C@@H]3[C@@H]4C(=O)N(C(C)(C)C)C(=O)[C@@H]4CC[C@@H]23)cc1 | -0.216 | -0.719 (inactive) | -0.181 (inactive) | -0.761 (inactive) | -0.225 (inactive) | -1.06 (inactive) | 0.237 (inactive) | 0.255 (inactive) | 0.156 | -0.252 | 0.457 (inactive) | 0.48 | 0.553 | -1.64 (inactive)
2 | CC(C)CN1CCc2nc(-c3ccccc3)c3c(c2C1)CO[C@@H](C)C3 | -0.622 | -1.33 (inactive) | 1.21 (inactive) | 0.638 (inactive) | -0.588 (inactive) | 0.697 (inactive) | -0.838 (inactive) | -0.0811 (inactive) | 0.829 | -0.22 | 0.973 (inactive) | 0.687 | -0.927 | -4.73 (inactive)
3 | CC(=O)OC[C@H]1O[C@H](CCON=C(C)C)C=C[C@@H]1OC(C)=O | -0.97 | 0.421 (inactive) | -0.54 (inactive) | -0.0136 (inactive) | 0.265 (inactive) | 0.404 (inactive) | 0.795 (inactive) | -0.844 (inactive) | -0.0326 | -0.102 | -0.843 (inactive) | 0.0795 | 1.48 | 0.389 (inactive)
4 | C#CCCCON=C1C[C@@H](O)[C@@H](O)[C@@H]2[C@@H]3C(=O)N(CC)C(=O)[C@@H]3CC[C@H]12 | -0.588 | 0.866 (inactive) | -0.729 (inactive) | -0.0526 (inactive) | -0.143 (inactive) | -0.0584 (inactive) | -0.312 (inactive) | -0.241 (inactive) | -1.09 | -0.114 | 0.835 (inactive) | -0.423 | -0.263 | 0.0042 (inactive)
5 | CCOC(=O)CCN1C(=O)[C@H]2[C@H]3[C@H](O)[C@H](O)CC(=NOCC=C(C)CCC=C(C)C)[C@H]3CC[C@H]2C1=O | -0.51 | 0.398 (inactive) | -0.524 (inactive) | -0.0222 (inactive) | 0.128 (inactive) | 0.0725 (inactive) | 0.614 (inactive) | 0.846 (inactive) | -0.764 | 0.0223 | -0.322 (inactive) | -0.206 | 0.241 | 0.765 (inactive)
6 | COC(=O)[C@H](C)NC(=O)CCC1CC(OC(=O)NCCc2ccc(F)cc2)CC2(CCCC(COC(=O)NCCOc3ccccc3)O2)O1 (some centres undefined) | 0.0903 | 0.338 (inactive) | 0.177 (inactive) | -0.361 (inactive) | -0.0326 (inactive) | 0.127 (inactive) | 0.289 (inactive) | -0.451 (inactive) | -0.0199 | -0.114 | 2.99 (inactive) | 0.536 | -1.84 | -1.1 (inactive)
7 | O=C1[C@H]2[C@H]3[C@H](O)[C@H](O)CC(=NOC[C@@H](O)COCc4ccco4)[C@@H]3CC[C@H]2C(=O)N1Cc1ccc2c(c1)OCO2 | 0.351 | 0.182 (inactive) | -0.524 (inactive) | -0.395 (inactive) | 0.0578 (inactive) | 0.865 (inactive) | 0.764 (inactive) | 1.29 (inactive) | 0.501 | -0.148 | -0.0588 (inactive) | 0.265 | 1.15 | 0.263 (inactive)
8 | C=CC[C@@H]1C=C[C@H](ON=C(C)CCN2CCCc3nc(C)c(C)cc32)[C@@H](CO)O1 | 0.394 | 0.529 (inactive) | -0.0956 (inactive) | -0.267 (inactive) | 0.936 (inactive) | 0.662 (inactive) | 0.382 (inactive) | -0.0088 (inactive) | -0.0021 | 1.07 | 1.59 (inactive) | 0.241 | -2.16 | -7.32 (inactive)
9 | O=C1C2=CC[C@H]3C(=O)N(C4CCCCC4)C(=O)[C@H]3[C@H]2[C@H](O)[C@@H]2O[C@H]12 | -3.76 | -5.74 (inactive) | -7.88 (inactive) | -3.96 (inactive) | -0.2 (inactive) | -1.83 (inactive) | 0.0488 (inactive) | -1.02 (inactive) | -4.05 | 0.0694 | 0.381 (inactive) | -0.274 | -1.98 | -5.22 (inactive)
10 | CO[C@H]1COC(=O)CC=C[C@H](C)[C@H](OC)COC(=O)[C@@H](C)NC(=O)CC=C[C@@H]1C | 0.664 | -1.17 (inactive) | 0.623 (inactive) | -0.498 (inactive) | -0.467 (inactive) | -1.22 (inactive) | 0.124 (inactive) | -0.0133 (inactive) | 0.379 | 0.0399 | 0.533 (inactive) | 0.356 | -0.205 | -0.75 (inactive)
11 | CCN1C(=O)[C@H]2[C@@H]3C(=CC[C@H]2C1=O)C(=O)[C@H]1O[C@H]1[C@H]3O | -1.22 | -1.12 (inactive) | -5.38 (inactive) | -0.0207 (inactive) | -0.978 (inactive) | -0.628 (inactive) | -0.615 (inactive) | -0.788 (inactive) | -2.17 | 0.334 | -0.529 (inactive) | 0.568 | -1.94 | -6.04 (inactive)
12 | CCOC(=O)NN=C1C[C@@H](O)[C@@H](O)[C@@H]2[C@@H]3C(=O)N(C[C@@H]4CCCO4)C(=O)[C@@H]3CC[C@H]12 | 0.0254 | 0.197 (inactive) | -0.841 (inactive) | -1.36 (inactive) | -0.495 (inactive) | -0.396 (inactive) | 0.213 (inactive) | 0.626 (inactive) | -0.248 | -0.02 | 0.0272 (inactive) | 0.0356 | 0.379 | 0.0129 (inactive)
13 | O=C1C[C@@H](O)[C@@H](O)[C@@H]2[C@@H]3C(=O)N(C4CCCCC4)C(=O)[C@@H]3CC[C@@H]12 | -0.432 | 0.133 (inactive) | -0.262 (inactive) | -0.506 (inactive) | -1.13 (inactive) | 0.356 (inactive) | -0.574 (inactive) | -0.354 (inactive) | -0.27 | 0.333 | -0.08 (inactive) | 0.148 | 0.922 | 0.136 (inactive)
14 | CC(CCN1CCCc2nc(C)c(C)cc21)=NOC[C@@H](O)COCc1ccco1 | 0.365 | 0.657 (inactive) | 0.107 (inactive) | -0.697 (inactive) | 1.24 (inactive) | -0.349 (inactive) | 0.557 (inactive) | 0.948 (inactive) | 0.592 | 2.53 | 4.43 (inactive) | 0.831 | 0.245 | -8.38 (active)
15 | CCOC(=O)[C@H](Cc1ccccc1)NC(=O)CCC1CC(OC(=O)NCc2cccc3ccccc23)CC2(CCCC(COC(=O)NCCc3ccc(Cl)cc3)O2)O1 (some centres undefined) | 0.723 | -1.24 (inactive) | 0.768 (inactive) | -0.617 (inactive) | 0.32 (inactive) | -0.424 (inactive) | -0.178 (inactive) | -0.907 (inactive) | 1.45 | 0.165 | 0.351 (inactive) | 0.568 | -1.93 | -5.98 (inactive)
16 | CO[C@H]1COC(=O)CCC[C@H](C)[C@@H](OC)COC(=O)CC=C[C@@H]1C | 0.367 | -0.721 (inactive) | -1.18 (inactive) | -1.58 (inactive) | -0.339 (inactive) | -1.02 (inactive) | 0.42 (inactive) | 0.0526 (inactive) | 1.07 | 0.0029 | -0.294 (inactive) | 0.003 | -0.809 | 0.544 (inactive)
17 | COc1ccc(OC[C@@H]2CC3[C@@H](c4ccc(Br)cc4)[C@H](C)CC[C@H]3C(=O)O2)cc1 (some centres undefined) | 0.527 | -0.845 (inactive) | 0.364 (inactive) | 0.301 (inactive) | -0.315 (inactive) | 0.0086 (inactive) | -0.941 (inactive) | -1.58 (inactive) | 1.04 | 0.326 | -0.0755 (inactive) | 0.659 | 0.163 | 0.109 (inactive)
18 | COc1ccc(COC(=O)NN=C2C[C@@H](O)[C@@H](O)[C@@H]3[C@@H]4C(=O)N(Cc5ccc6c(c5)OCO6)C(=O)[C@@H]4CC[C@H]23)cc1 | -0.318 | 0.321 (inactive) | -0.0139 (inactive) | -0.394 (inactive) | -0.273 (inactive) | 0.139 (inactive) | 0.586 (inactive) | 1.17 (inactive) | 0.18 | 0.0498 | 0.369 (inactive) | 0.174 | -0.427 | -0.118 (inactive)
19 | CCOC(=O)[C@H](Cc1ccccc1)NC(=O)CCC1CC(OC(=O)NCc2cccc3ccccc23)CC2(CCCC(COC(=O)NCc3ccc4c(c3)OCO4)O2)O1 (some centres undefined) | -0.0973 | -0.552 (inactive) | -0.082 (inactive) | -0.929 (inactive) | -0.373 (inactive) | -0.131 (inactive) | 1.56 (inactive) | 1.41 (inactive) | 0.922 | -0.209 | -0.322 (inactive) | 0.818 | 0.721 | -3.19 (inactive)
20 | O=C1[C@H]2[C@H]3[C@H](O)[C@H](O)CC(=NOCc4ccccc4)[C@@H]3CC[C@H]2C(=O)N1c1cccc(Oc2ccccc2)c1 | 0.363 | 0.204 (inactive) | -0.857 (inactive) | -0.0818 (inactive) | 0.741 (inactive) | 0.056 (inactive) | 0.796 (inactive) | 1.4 (inactive) | 0.173 | -0.15 | 0.811 (inactive) | 0.123 | -0.129 | -1.24 (inactive)
21 | CCOC(=O)[C@H](CC(C)C)NC(=O)CCC1CC(OC(=O)NCCc2ccc(F)cc2)CC2(CCCC(COC(=O)NCc3cccc4ccccc34)O2)O1 (some centres undefined) | 0.682 | -1.9 (inactive) | 1.28 (inactive) | 0.0103 (inactive) | 0.168 (inactive) | -0.186 (inactive) | 0.424 (inactive) | -0.435 (inactive) | 1.3 | -0.0939 | -0.008 (inactive) | 0.24 | -1.48 | -5.81 (inactive)
